Screens (PubChem BioAssay)
Rows were chosen to be rich in hits. Some 19% of all compounds tested hit in one or more screens of this group.
DT40 TDP1 CPT: qHTS for Inhibitors of human tyrosyl-DNA phosphodiesterase 1 (TDP1): qHTS in cells in presence of CPT; chicken DT40 Tdp1-/-;hTDP1 cells + 20 nM CPT, ATP luminescence, 48 h; Potency, µM (series often up to 46.2 µM), without a hit: top-dose activity change, negative = growth inhibition, hits mostly inhibitors; 12% of 420,000 active; further: potency means the concentration at half of the fitted maximal effect; nearly all actives have a fitted effect of over 55% in size
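Chicken DT40 Tdp1-/- cells stably complemented with human TDP1 were seeded at 400 cells/well in medium containing 20 nM camptothecin, exposed to pin-transferred compounds, and grown at 37 °C for at least 48 hr. Viability was read as ATP luminescence.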
ELG1 repair inh: qHTS screen for small molecules that inhibit ELG1-dependent DNA repair in human embryonic kidney (HEK293T) cells expressing luciferase-tagged ELG1 | HEK293T ELG1-luciferase reporter, luminescence, 16 h; DNA damage induced by 5-fluorouridine | Potency, µM (doses to about 46.1 µM), without a hit: at the highest dose activity change, negative = inhibition, hits mostly inhibitors | 2.3% of 330,000 active; further: potency means the concentration at half of the fitted maximal effect; nearly all actives have a fitted effect of over 55% in size
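DMSO vehicle served as the neutral condition. Each well held 2,000 cells given 5-fluorouridine plus compound; after 16 hr at 37 °C/5% CO2, ONE-Glo was added and luciferase measured 30 min later.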
HT1080-NT tox: qHTS for induction of synthetic lethality in tumor cells producing 2HG: qHTS for the HT-1080-NT fibrosarcoma cell line | HT-1080-NT fibrosarcoma viability, CellTiter-Glo ATP luminescence, 48 h | Potency, µM (top dose mostly 46.1 µM), without a hit: at the highest dose activity, negative = less viability, actives largely listed as cytotoxic | 1.6% of 360,000 active | AID 686970, 2013;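 further: NT is the 2HG producing partner of a matched IDH1 knockdown line; potency means the concentration at half of the fitted maximal effect; 0% = DMSO-treated cells and -100% = media-only wells without cells; nearly all actives have a fitted effect of over 55% in size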
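Viability of the 2HG-overproducing fibrosarcoma line after 48 hours of compound exposure at 37 degrees C was determined by luminescence with CellTiter-Glo, and concentration-effect curves were then fitted and categorized.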
IL-1B inflam inh: qHTS for Inhibitors of Inflammasome Signaling: IL-1-beta AlphaLISA Primary Screen; THP-1 LPS/ATP IL-1B secretion, AlphaLISA, 16 h; active compounds read low; 4.7% of 360,000 active; activity change, % at 57.5 µM; in the data active means activity change below about -50%; inconclusive means mostly about -30% to -49%
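Secreted IL-1B measured by AlphaLISA bead assay after 16 h compound exposure of THP-1 cells; compounds (final up to 57.5 uM) added 1 h before LPS (250 ng/mL) and ATP (1.25 mM) stimulation; lower signal means less secretion.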
DT40 TDP1 no CPT: qHTS for Inhibitors of human tyrosyl-DNA phosphodiesterase 1 (TDP1): qHTS in cells in absence of CPT; 15% of 420,000 active; Potency, µM (series often up to 46.2 µM), for the others: at the top dose activity change, negative = growth inhibition, usual class: inhibitors; DT40 Tdp1-/- hTDP1 cells, no CPT, ATP luminescence, 48 h; AID 686978, 2013; further: potency means the concentration at half of the fitted maximal effect; nearly all actives have a fitted effect of over 55% in size
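DT40 Tdp1-/-;hTDP1 cells, no CPT (DMSO vehicle only), 400 cells/well; compounds pin-transferred; ≥48 hr, 37 °C; CellTiter-Glo 30 min RT dark, luminescence read.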
HT1080 IDH1KD tx: qHTS for induction of synthetic lethality in tumor cells producing 2HG: qHTS for the HT-1080-IDH1KD cell line; Potency, µM (titrated, usually from 46.1 µM), for inactives: at the highest dose activity, negative = toxicity, most hits filed as cytotoxic; AID 686971, 2013; 2% of 360,000 active; HT-1080 IDH1 knockdown viability, ATP luminescence, 48 h;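 further: potency means the concentration at half of the fitted maximal effect; 0% = DMSO wells and -100% = cell-free medium wells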
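% activity derives from luminescence (CellTiter-Glo), normalised to DMSO and no-cell wells. HT-1080-IDH1KD cells, 750/well, had 48 h compound exposure at 37 °C.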
Active calls of the source: *; u = inconclusive; x = no result given; [ ] = another dose, or the depositor's remark. Unless noted, the call rests on the fitted dose curve; in most records, active means well fitted curve in the direction sought with a large enough effect; inconclusive means small, poorly fitted or top-dose-only effect, or another doubt; inactive means no such curve, though single readings can be large; an effect the other way counts as inactive or inconclusive. Unless noted, on the % scale 0 is the no-effect control and ±100 the full control effect.

SMILES	DT40 TDP1 CPT	ELG1 repair inh	HT1080-NT tox	IL-1B inflam inh	DT40 TDP1 no CPT	HT1080 IDH1KD tx
CCOC(=O)C1=C[C@@H](C(C)C)N(S(=O)(=O)c2ccc(C)cc2)[C@H]1c1ccc(C(F)(F)F)cc1	u	x	-14%	44	12µM*	-19%
C[C@H](NC(=O)c1[nH]cnc1C(=O)Nc1ccc(Cl)cc1)c1ccccc1	u	-26%	u	-24	u	u
O=C(CN1CCOCC1)Nc1ccccc1Sc1ccccc1	30%	-15%	0%	10	7%	19%
COc1ccc(CN(C(=O)c2snc(C(N)=O)c2N)C(CC(C)C)C(=O)NC2CCCCC2)cc1 (stereo unspecified)	u	u	-29%	-71*	u	u
COc1ccccc1C(=O)Nc1ccc2c(c1)nc1n2CCN(C2CCCCC2)C1	15µM*	1%	u	68	23µM*	u
COc1ccc(Nc2nc(C)cc(=O)[nH]2)cc1	-4%	5%	1%	17	-6%	2%
Cc1ccc(C(=O)NCCSC(C)(C)C)cc1[N+](=O)[O-]	u	u	10%	1	u	12%
CNS(=O)(=O)c1cc(NC(=O)c2cnc(SC)n2-c2ccccc2)ccc1C	u	10%	2%	-2	15µM*	5%
Cc1ccc2nc(CC(O)(c3ccccc3)c3ccccc3)ccc2c1	u	x	1%	35	21µM*	7%
CC(OC(=O)/C(C#N)=C/c1ccco1)C(=O)N(C)c1ccccc1 (stereo unspecified)	8%	17%	7%	-13	-14%	13%
O=C(NCc1ccccc1)C(=O)NCC1CCCN1S(=O)(=O)c1cccs1 (stereo unspecified)	3%	1%	8%	-1	-1%	8%
Cc1ccc(S(=O)(=O)N2CCC(C(=O)NNC(=O)c3ccccc3O)CC2)cc1C	u	-27%	-25%	8	u	u
O=C(NCc1ccccc1)c1cc(C2CCCN(C(=O)C3CCCCC3)C2)on1 (stereo unspecified)	23µM*	x	24%	-1	u	27%
CCCN(CC1CC1)c1cc2c(c3c1ccn3C)C1CCC2O1 (stereo unspecified)	15µM*	x	-12%	-4	10µM*	-2%
COc1cccc(C(=O)N(Cc2ccco2)Cc2cc3cccc(C)c3[nH]c2=O)c1	u	u	0%	10	u	-16%
COc1ccc(CCNc2ncnc3c2[nH]c2cc(OC)c(OC)cc23)cc1OC	4.6µM*	u	u	x	6.5µM*	u
Cc1ccccc1C(=O)N1CCC(C(=O)OCc2ccccn2)CC1	-3%	2%	-7%	12	-16%	5%
COc1ccc(CNC(=O)O[C@H]2Cn3c(=O)ccc(=O)n3[C@@H]3CN(S(=O)(=O)c4ccc(C)cc4)C[C@]23O)cc1OC	-26%	x	3%	-8	-25%	0%
O=C(COc1ccccc1Cl)Nc1ccc(NC(=O)c2ccco2)cc1	-4%	19%	9%	-59*	4%	6%
CCOC(=O)/C(=N/Nc1ccc(C)cc1)S(=O)(=O)c1ccc(Cl)cc1	16µM*	u	u	u	u	u
CC(=O)Nc1ccc(-c2csc(Nc3ccc(S(N)(=O)=O)cc3)n2)cc1	9%	-14%	-9%	-2	-4%	2%
CS(=O)(=O)N(CC(=O)N1CCCC1)C1CCCCC1	1%	x	3%	-3	4%	6%
Cc1ccc(NC(=O)CSc2nnc(-c3ccc(S(=O)(=O)N4CCCC4)cc3)o2)cc1C	-26%	-2%	-53%	12	-8%	-17%
COC(=O)[C@@H]1[C@@H]2C[C@H]3c4[nH]c5ccccc5c4CCN3C[C@@H]2CC[C@@H]1O	u	x	x	x	-13%	x
O=C(COc1ccc(Br)cc1)N(Cc1ccco1)C1CCS(=O)(=O)C1 (stereo unspecified)	-18%	0%	-1%	17	3%	4%
SMILES	DT40 TDP1 CPT	ELG1 repair inh	HT1080-NT tox	IL-1B inflam inh	DT40 TDP1 no CPT	HT1080 IDH1KD tx
CCCC1CC(=O)NC1(C(=O)OCC)C(=O)OCC (stereo unspecified)	8%	x	8%	-20	0%	13%
CN1C(=O)c2ccccc2Sc2ccc(NC(=O)COc3ccc(F)cc3)cc21	16µM*	x	x	x	7.3µM*	x
Cn1c(Sc2ccccc2Cl)c(C=O)c2ccccc21	u	u	6%	-63*	u	-14%
CCN(CC)c1cc(C)c2cc(NC(=O)/C=C/c3cc(OC)c(OC)c(OC)c3)ccc2n1	6.5µM*	x	x	x	7.3µM*	x
COc1ccc(C(=O)CC(=O)c2ccccc2O)cc1OC	u	u	-21%	3	u	-28%
CNC(=O)c1ccc(Nc2nc(-c3ccccc3)nc3ccccc23)cc1	16µM*	15µM*	18µM*	-90*	13µM*	18µM*
CCOC(=O)C(N)CSC1CC(=O)N(CCc2ccccc2)C1=O (stereo unspecified)	-17%	-3%	-20%	0	25%	-4%
O=c1[nH]c2c(-c3nc(-c4ccc(Cl)cc4)cs3)c(O)cn2c2ccccc12	4µM*	x	x	x	2.8µM*	x
CC(C)NC(=NCc1ccc(Cl)cc1Cl)Nc1ccccc1	13µM*	u	u	x	5.2µM*	-24%
CCN(CC)S(=O)(=O)c1ccc(N2CCOCC2)c(NC(=O)c2cc3ccccc3o2)c1	u	x	1%	-26	u	10%
COc1ccc2ccccc2c1CNCc1ccc(C)cc1	u	-14%	u	-92*	u	u
CCOc1ccc(Nc2nc(Nc3ccc(OCC)cc3)nc(N3CCOCC3)n2)cc1	-15%	x	x	x	-7%	x
CCOC(=O)c1ccc(NC(=S)N(CCCN(CC)CC)Cc2ccco2)cc1	9%	-4%	-13%	-55*	-27%	-21%
CC1CN(c2ccc([N+](=O)[O-])c(NCCOc3ccccc3)c2)CC(C)N1 (stereo unspecified)	u	12%	16µM*	-59*	u	21µM*
Cc1cccc(-c2nnc3n2N=C(c2ccccc2)CS3)c1	-23%	2%	-8%	13	u	-14%
